Source: PubChem BioAssay AID1159580 (chemical genetic matrix, 2015)
About 2,000 (36%) of roughly 5,500 compounds were called active. About 18% were inconclusive and are not listed. Cut-off read from the data, not from the text of the source: active = normalized growth mostly below about 0.91 (no sharp cut-off); inconclusive = no clear call, values can overlap the other calls; inactive = mostly above about 0.92. The list shows a part of the results.

Test: chemical genetic growth profiling, strain panel (AID 1159580);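 note: tested at 20 µM; growth read once vehicle control cultures reached saturation at 30 °C; 1 = growth at the plate median or of vehicle wells; lower values mean less growth of the strain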
Details: growth OD

Measured: normalized growth

C[n+]1ccccc1/C=N/O
inactive: S. cerevisiae deletion strains, locus YJR066W, strain TOR1, active compounds read low 0.986 | S. cerevisiae deletion strains, locus YKL009W, strain mrt4, active compounds read low 1.03 | S. cerevisiae deletion strains, locus YKL068W, active compounds read low 1.01 | S. cerevisiae deletion strains, locus YKL085W, strain MDH1 (second series), active compounds read low 1 | S. cerevisiae deletion strains, locus YKL085W, strain MDH1, active compounds read low 1 | S. cerevisiae deletion strains, locus YKL160W, strain elf1, active compounds read low 0.997 | S. cerevisiae deletion strains, locus YKL190W, strain CNB1, active compounds read low 1.01 | S. cerevisiae deletion strains, locus YKR001C, strain vps1, active compounds read low 0.989 | S. cerevisiae deletion strains, locus YKR026C, strain gcn3, active compounds read low 1.01 | S. cerevisiae deletion strains, locus YKR091W, strain srl3, active compounds read low 0.993 | S. cerevisiae deletion strains, locus YLL001W, strain dnm1, active compounds read low 0.973 | S. cerevisiae deletion strains, locus YLL026W, active compounds read low 0.996 | S. cerevisiae deletion strains, locus YLL041C, strain sdh2, active compounds read low 0.985 | S. cerevisiae deletion strains, locus YLR027C, strain aat2, active compounds read low 1.01 | S. cerevisiae deletion strains, locus YLR039C, strain RIC1, active compounds read low 1.01 | S. cerevisiae deletion strains, locus YLR058C, strain SHM2, active compounds read low 1.01 | S. cerevisiae deletion strains, locus YLR102C, strain apc9, active compounds read low 0.994 | S. cerevisiae deletion strains, locus YLR113W, strain HOG1, active compounds read low 0.999 | S. cerevisiae deletion strains, locus YLR221C, strain rsa3, active compounds read low 1.02 | S. cerevisiae deletion strains, locus YLR258W, strain gsy2, active compounds read low 0.991 | S. cerevisiae deletion strains, locus YLR262C, strain YPT6 (second series), active compounds read low 1.02 | S. cerevisiae deletion strains, locus YLR262C, strain YPT6, active compounds read low 1 | S. cerevisiae deletion strains, locus YLR268W, strain sec22, active compounds read low 0.998 | S. cerevisiae deletion strains, locus YLR320W, strain mms22, active compounds read low 0.981 | S. cerevisiae deletion strains, locus YLR330W, strain CHS5, active compounds read low 1.01 | S. cerevisiae deletion strains, locus YLR342W, strain FKS1 (second series), active compounds read low 1 | S. cerevisiae deletion strains, locus YLR342W, strain FKS1, active compounds read low 1.02 | S. cerevisiae deletion strains, locus YLR357W, strain rsc2, active compounds read low 0.958 | S. cerevisiae deletion strains, locus YLR370C, strain arc18, active compounds read low 1.01 | S. cerevisiae deletion strains, locus YLR371W, strain rom2, active compounds read low 0.993 | S. cerevisiae deletion strains, locus YLR384C, strain iki3, active compounds read low 1 | S. cerevisiae deletion strains, locus YLR418C, strain cdc73, active compounds read low 0.983 | S. cerevisiae deletion strains, locus YML016C, strain PPZ1, active compounds read low 1.01 | S. cerevisiae deletion strains, locus YML032C, strain rad52, active compounds read low 0.989 | S. cerevisiae deletion strains, locus YML120C, strain ndi1, active compounds read low 1.02 | S. cerevisiae deletion strains, locus YML124C, strain tub3, active compounds read low 1 | S. cerevisiae deletion strains, locus YMR058W, strain fet3, active compounds read low 1.01 | S. cerevisiae deletion strains, locus YMR078C, strain ctf18, active compounds read low 0.993 | S. cerevisiae deletion strains, locus YMR125W, strain sto1, active compounds read low 1 | S. cerevisiae deletion strains, locus YMR129W, active compounds read low 0.998 | S. cerevisiae deletion strains, locus YMR205C, strain PFK2, active compounds read low 1.01 | S. cerevisiae deletion strains, locus YMR223W, strain ubp8, active compounds read low 1.01 | S. cerevisiae deletion strains, locus YMR231W, strain pep5, active compounds read low 0.996 | S. cerevisiae deletion strains, locus YMR307W, strain GAS1, active compounds read low 0.992 | S. cerevisiae deletion strains, locus YNL067W, strain RPL9B, active compounds read low 1 | S. cerevisiae deletion strains, locus YNL071W, strain lat1, active compounds read low 1.01 | S. cerevisiae deletion strains, locus YNL128W, strain TEP1, active compounds read low 1.02 | S. cerevisiae deletion strains, locus YNL153C, strain GIM3, active compounds read low 1.01 | S. cerevisiae deletion strains, locus YNL183C, strain NPR1, active compounds read low 0.924 | S. cerevisiae deletion strains, locus YNL209W, strain ssb2, active compounds read low 1.02 | S. cerevisiae deletion strains, locus YNL233W, strain BNI4, active compounds read low 0.999 | S. cerevisiae deletion strains, locus YNL248C, strain rpa49, active compounds read low 0.978 | S. cerevisiae deletion strains, locus YNL250W, strain rad50, active compounds read low 1.01 | S. cerevisiae deletion strains, locus YNL271C, strain bni1, active compounds read low 1.01 | S. cerevisiae deletion strains, locus YNL298W, strain CLA4, active compounds read low 1.01 | S. cerevisiae deletion strains, locus YNL307C, strain MCK1, active compounds read low 0.992 | S. cerevisiae deletion strains, locus YNL322C, strain KRE1 (second series), active compounds read low 0.991 | S. cerevisiae deletion strains, locus YNR049C, strain mso1, active compounds read low 1.01 | S. cerevisiae deletion strains, locus YNR052C, strain pop2, active compounds read low 1 | S. cerevisiae deletion strains, locus YOL006C, strain TOP1, active compounds read low 1.01 | S. cerevisiae deletion strains, locus YOL012C, strain htz1 1.12 | S. cerevisiae deletion strains, locus YOL147C, strain pex11, active compounds read low 1 | S. cerevisiae deletion strains, locus YOR001W, strain rrp6, active compounds read low 0.992 | S. cerevisiae deletion strains, locus YOR061W, strain CKA2, active compounds read low 1.01 | S. cerevisiae deletion strains, locus YOR069W, strain VPS5, active compounds read low 1.01 | S. cerevisiae deletion strains, locus YOR070C, strain gyp1, active compounds read low 1 | S. cerevisiae deletion strains, locus YOR080W, strain dia2, active compounds read low 1 | S. cerevisiae deletion strains, locus YOR083W, strain WHI5, active compounds read low 0.948 | S. cerevisiae deletion strains, locus YOR106W, strain vam3, active compounds read low 0.995 | S. cerevisiae deletion strains, locus YOR136W, strain idh2, active compounds read low 0.993 | S. cerevisiae deletion strains, locus YOR144C, strain elg1, active compounds read low 0.994 | S. cerevisiae deletion strains, locus YOR184W, strain ser1, active compounds read low 0.985 | S. cerevisiae deletion strains, locus YOR231W, strain MKK1, active compounds read low 1.02 | S. cerevisiae deletion strains, locus YOR265W, strain rbl2, active compounds read low 1 | S. cerevisiae deletion strains, locus YOR270C, strain vph1, active compounds read low 1.04 | S. cerevisiae deletion strains, locus YOR290C, strain snf2, active compounds read low 1.03 | S. cerevisiae deletion strains, locus YOR316C, strain cot1, active compounds read low 1 | S. cerevisiae deletion strains, locus YPL051W, strain arl3, active compounds read low 1.02 | S. cerevisiae deletion strains, locus YPL055C, strain LGE1, active compounds read low 1.04 | S. cerevisiae deletion strains, locus YPL078C, strain atp4, active compounds read low 0.992 | S. cerevisiae deletion strains, locus YPL106C, strain sse1, active compounds read low 0.99 | S. cerevisiae deletion strains, locus YPL240C, strain hsp82, active compounds read low 1 | S. cerevisiae deletion strains, locus YPL256C, strain CLN2, active compounds read low 1.01 | S. cerevisiae deletion strains, locus YPR119W, strain clb2, active compounds read low 0.998 | S. cerevisiae deletion strains, locus YPR141C, strain kar3, active compounds read low 0.997 | S. cerevisiae deletion strains, locus YPR163C, strain tif3, active compounds read low 1.01 | S. cerevisiae deletion strains, locus YPR167C, strain met16, active compounds read low 0.992 | S. cerevisiae deletion strains, strain wtn01, active compounds read low 0.993 | S. cerevisiae strains, strain wild type, active compounds read low 1.01
